# The whole screen tested about 2,200 compounds, of which about 1,400 (64%) were called active. So high a share suggests a set chosen from earlier hits. Only a sample is shown. Unmarked numbers belong to inactive results.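 The calls were made as follows: active = luminescence in either replicate above plate mean of wells with a partly effective reference agonist dose plus 3 SD; inactive = the rest.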
# Assay: effects on beta-adrenoceptor cAMP reporter signal – cell-based, secondary assay 2, luminescence, counter-screen for D1 allosteric modulator project, confirmation (AID 647);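 also: isoproterenol raises cAMP through native beta-adrenoceptor Gs so signal bypasses D1; raw luminescence counts from the Envision reader with one value per duplicate well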
# Settings: HEK293 D1 CRE-luciferase, isoproterenol EC30 counter-screen; at 10 µM; active compounds read high
row,Structure (SMILES),luminescence
1,CCCS(=O)(=O)N1CCC(C(=O)NCCc2ccc(OC)c(OC)c2)CC1,2720
2,CCOC(=O)/C=c1\s/c(=C\c2ccccc2OC)c(=O)n1CC(=O)N1CCOCC1,3580 (active)
3,COC(=O)C1=C(C)NC2=C(C(=O)c3ccccc32)C1c1ccc(-c2ccc(C(=O)O)cc2)o1 (stereo not drawn),2560
4,COc1ccc(-c2nnn(Cc3nc(N)nc(N4CCCCC4)n3)n2)cc1,3650 (active)
5,COc1ccc(NC(=O)C2CCCN(S(=O)(=O)c3cccc4cccnc34)C2)cc1OC (stereo not drawn),3940 (active)
6,O=C(C1CCC1)N1CCc2cc(S(=O)(=O)NCc3cccnc3)ccc21,3060
7,c1ccc2c(NCC3CCCO3)nc(-c3ccncc3)nc2c1 (stereo not drawn),3220 (active)
8,Cc1cc(C(F)(F)F)nn1-c1nc(-c2ccco2)cc(C(F)(F)F)n1,3340 (active)
9,C#CCNc1nc(C(C)C)nc2c1nnn2Cc1ccccc1F,3140 (active)
10,COC(=O)[C@H](C(C)C)n1c(C)c(C(C)=O)c(C(C)=O)c1C,2600
11,CCCc1nc(-c2ccccc2O)n(-c2ccccc2)n1,3160 (active)
12,COc1ccc(S(=O)(=O)N(C)CC(=O)Nc2ccc3c(c2)OCCO3)cc1OC,3480 (active)
13,CCOc1ccccc1C1CC(c2ccccc2)Nc2nc(N)nn21 (stereo not drawn),3190
14,CC1(C)Cc2ccccc2-c2nc(CN3CCOCC3)[nH]c(=O)c21,3540 (active)
15,CCNc1nc(NCC)nc(N(C)n2cnnc2)n1,3650 (active)
16,CC(C)C1C2=C(CC(C)(C)CC2=O)ON1c1ccccc1 (stereo not drawn),3320
17,CC(C)n1c(C(O)c2ccccc2)nc2ccccc21 (stereo not drawn),2350
18,COc1ncnc2c1N=C1CC(C)(C)CC(N)=C1S2,2960
19,C=CCSc1nc2c(c(=O)[nH]1)C(C(C)C)C(C#N)=C(N)O2 (stereo not drawn),5180 (active)
20,CCCSc1nc2c(c(=O)[nH]c(=O)n2C)n1CCc1ccccc1,6090 (active)
21,CCCn1c(=NC(C)=O)c(C(=O)OCC)cc2c(=O)n3ccccc3nc21,2650
22,CCC(=O)NC(=Nc1nc2ccccc2s1)NC(=O)CC,3180
23,COc1ccc(CCN(C)C(=O)C2CCCN(Cc3ccc(OC)c(OC)c3)C2)cc1OC (stereo not drawn),2610
24,O=C(c1ccco1)N1CCN=C1SCc1cccc(Cl)c1,3200 (active)
25,COc1ccc(-c2n[nH]c(C)c2-c2ccc(OC)c(OC)c2)c(O)c1,3290 (active)
26,COc1cc(NC(=O)N2CCOCC2)cc(OC)c1,2540

row,Structure (SMILES),luminescence
1,COc1ccc(-c2nnc(SCC(=O)NC3CCCCC3)o2)cc1OC,3200 (active)
2,CCCc1nc(N)nc2c1C(=O)CC(C)(C)C2,4320 (active)
3,COc1ccc(CCNC(=O)c2cc3sccc3n2C)cc1OC,3110
4,CC(=O)OC(C)C[N+](C)(C)C (stereo not drawn),2500
5,COc1ccc(Nc2cc(C)nc(-n3nc(C)cc3C)n2)cc1,3540 (active)
6,C/C(=C\C(=O)c1ccccc1)Nc1cccc(O)c1,2540
7,Cn1c(=O)c2[nH]c(NCC3CCCO3)nc2n(-c2ccccc2)c1=O (stereo not drawn),2780
8,CCOc1ccc(Nc2oc(Cc3ccccc3)nc2C#N)cc1,5850 (active)
9,COc1nc(NCc2ccc(Cl)cc2)nc(OC)n1,2930
10,COc1ncnc2sc3c(c12)CCCC3,2970
11,CC1Oc2ccccc2N(Cc2cccnc2)C1=O (stereo not drawn),2840 (active)
12,CN1CCN(CC(O)COCc2ccc3c(c2)OCO3)CC1 (stereo not drawn),5380
13,Cc1ccc(-c2nn(-c3ccccc3)cc2CN(Cc2ccccc2)C(=O)CCC(=O)O)o1,4080 (active)
14,Cc1ccc(S(=O)(=O)c2c(N)n(C)c3nc4ccccc4nc23)cc1,3490 (active)
15,COc1ccc(S(=O)(=O)Nc2ccc(S(=O)(=O)N3CCCCC3)cc2)cc1OC,3220 (active)
16,CCOC(=O)c1cc(C)sc1NC(=O)C1CCC1,4600 (active)
17,CCn1nc(C(=O)OCC(=O)N2c3ccccc3CC2C)c2ccccc2c1=O (stereo not drawn),2840
18,COc1ccc(-n2c(Cc3cccn3C)nnc2SCC(=O)Nc2cc(C)cc(C)c2)cc1,2370
19,COc1ccc(Nc2oc(-c3ccccc3Cl)nc2C#N)cc1,3960 (active)
20,Cc1cc(C)c2c(n1)nn1c(-n3ccnc3)cc(C)nc21,3020 (active)
21,CCOc1cc(-c2noc(CCC(=O)N3CCOCC3)n2)ccc1OC,2630
22,CCn1c(=N)c(S(=O)(=O)c2ccc(F)cc2)cc2c(=O)n3ccccc3nc21,5680 (active)
23,COc1cc(-c2nn3c(-c4cccc(C)c4)nnc3s2)cc(OC)c1OC,4430 (active)
24,Cc1ccc(C2CC(c3cccc(C)c3)n3nc(N)nc3N2)cc1 (stereo not drawn),2800
25,CC(=O)Nc1cccc(Oc2cc(C#N)c(C#N)cc2N2CCOCC2)c1,4140 (active)
26,O=c1cc(-c2ccccc2)nc(N2CCCCC2)[nH]1,3010

row,Structure (SMILES),luminescence
1,CCOc1ccc(Cn2c(SCCCCC#N)nc3c2c(=O)n(C)c(=O)n3C)cc1OCC,5750 (active)
2,c1coc(-c2nc3nc4ccccc4n3nc2-c2ccco2)c1,4380 (active)
3,c1ccc(COc2nsnc2N2CCOCC2)cc1,4500
4,CCc1ccc2oc(=O)cc(CN3CCCCC3C)c2c1 (stereo not drawn),3040 (active)
5,Cn1c(=O)c2cn(-c3cccc4ccccc34)cc2n(C)c1=O,3300 (active)
6,CCCn1c(=O)c2[nH]c(C3CCCC3)nc2n(CCC)c1=O,3630 (active)
7,CCOC(=O)c1c(NC(=O)CSc2nnc(CN3CCOCC3)n2C)sc2c1CCCC2,2880
8,N#CCSc1nc2ccccc2c(=O)n1-c1ccccc1,4560 (active)
9,CCOc1ccc2c(c1)cc(CN(C(=O)CC)C1CCCCC1)c1nnnn12,3880 (active)
10,O=C(CSc1nnc2scc(-c3ccc(F)cc3)n12)NCc1ccco1,2580
11,CCOC(=O)c1cc2n(c1C)-c1ccccc1C2=O,3830 (active)
12,CCCCc1c(O)nc2n(c1=O)CCS2,2460
13,FC(F)(F)c1cc(-c2ccco2)nc(N2CCOCC2)n1,4220 (active)
14,CCOc1ccc(-c2nnn(CC(=O)N3CCN(c4ccc(OC)cc4)CC3)n2)cc1OCC,3110 (active)
15,CCOC(=O)c1c(NC(=O)CSc2nnc(Cc3csc(N)n3)n2C)sc(C)c1C,2440
16,c1ccc(-c2nnc3n2NC(c2ccc4c(c2)OCO4)S3)cc1 (stereo not drawn),3680 (active)
17,COc1ccc(-c2nnco2)cc1OC,3030 (active)
18,C=CCn1cnc2scc(-c3ccccc3)c2c1=O,3500 (active)
19,CC1CCN(c2nc3c(c(=O)[nH]c(=O)n3C)n2CCCc2ccccc2)CC1,5160 (active)
20,CCOc1ccc2[nH]c(=O)c(C(c3nnnn3CCOC)N3CCOCC3)cc2c1 (stereo not drawn),2250
21,N#Cc1c(N)sc2c1CCN(C(=O)OCc1ccccc1)C2,5320 (active)
22,O=S(=O)(c1cccs1)N1CCc2ccccc2C1,3530 (active)
23,N#Cc1nc(N)nc(N(c2ccccc2)c2ccccc2)n1,2880
24,COC(=O)C(C)C1Sc2ccccc2NC1=O (stereo not drawn),3160
25,CC1CCN(c2oc(-c3ccccc3F)nc2C#N)CC1,3380 (active)
26,Nc1ccc(S(=O)(=O)NC(=O)c2ccccc2)cc1,2950
